Drawing on PubChem BioAssay, this text covers composite z-score and z-score for 13 compounds.

Test [1] is described as follows: binders of probe aFSTL3 on microarray, primary screen, stem cell growth factor project, biochemical, small-molecule microarray, fluorescence 635/667 (AID 1064).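 Also: measures binding of the biotinylated anti-FSTL3 antibody to printed compounds.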 Particulars: higher = more signal.
Test [2] can be described thus: binders from COS7 lysate, DM2A8 probe, primary screen, torsin A project, cell lysate, small-molecule microarray, fluorescence 635/667 (AID 1065). As to conditions: higher = more signal, COS7 lysate expressing mutant human TOR1A.
The nature of test [3]: binders of probe aFGF2 on microarray, primary screen, stem cell growth factor project, biochemical, small-molecule microarray, fluorescence 635/667 (AID 1067).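 Also: measures binding of biotinylated aFGF2 protein to printed compounds on slides; z-score merges feature fluorescence and signal-to-noise across triplicate slides.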 As to conditions: higher = more signal.
Test [4] can be described thus: binders of probe aFGF10 on microarray, primary screen, stem cell growth factor project, biochemical, small-molecule microarray, fluorescence 635/667 (AID 1071).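 Also: score merges 667 nm spot intensity and signal to noise from triplicate slides.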 Particulars: higher = more signal.
Test [5] has as its target Neurogenic locus notch homolog protein 2 (Homo sapiens) (UniProt Q04721). The test can be described thus: Notch2 binders on small-molecule microarrays, primary screen, biochemical, small-molecule microarray, 635 nm fluorescence, stem cell growth factors (AID 1073). As to conditions: Notch2 binding, higher = more signal.
Test [6] concerns the target Pro-neuregulin-1, membrane-bound isoform (Homo sapiens) (UniProt Q02297). The test can be described thus: NRG1 binders on small-molecule microarrays, primary screen, psychiatric disease protein project, biochemical, small-molecule microarray, fluorescence 635/667 (AID 1075).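 Also: score combines 667 nm spot fluorescence with signal to noise.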 Particulars: NRG1 binding, 635 nm fluorescence, higher = more signal.
For test [7], the system named is Neuregulin-1 EGF-like domain. The test can be described thus: binders of neuregulin-1 EGF-like domain, primary screen, biochemical, small-molecule microarray, 635 nm fluorescence (AID 1081).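 Also: binding of the protein to compounds printed on small-molecule microarray slides.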 As to conditions: small-molecule microarray binding, higher = more signal.
Test [8] can be described thus: FRG1 promoter luciferase signal modulators, primary screen, FRG1 inhibition for FSHD, cell-based, C2C12 myotubes, firefly/Renilla luciferase, luminescence (AID 1084). Particulars: higher = more signal, called active from +8 up or from −8 down.
A short description of test [9]: binders of probe aFST on microarray, primary screen, stem cell growth factor project, biochemical, small-molecule microarray, fluorescence 635/667 (AID 1086).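 Also: score merges 667 nm fluorescence with signal-to-noise of each printed compound spot.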 As to conditions: higher = more signal.
The nature of test [10]: binders of probe aHhip on microarray, primary screen, stem cell growth factor project, biochemical, small-molecule microarray, fluorescence 635/667 (AID 1087).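 Also: score merges spot fluorescence at 667nm with spot signal to noise ratio.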 As to conditions: higher = more signal.

Each structure is given as a SMILES string. Activity calls are given as the source filed them.

Sequence of Neurogenic locus notch homolog protein 2 (Homo sapiens) (Q04721 whole entry, looked up, canonical isoform): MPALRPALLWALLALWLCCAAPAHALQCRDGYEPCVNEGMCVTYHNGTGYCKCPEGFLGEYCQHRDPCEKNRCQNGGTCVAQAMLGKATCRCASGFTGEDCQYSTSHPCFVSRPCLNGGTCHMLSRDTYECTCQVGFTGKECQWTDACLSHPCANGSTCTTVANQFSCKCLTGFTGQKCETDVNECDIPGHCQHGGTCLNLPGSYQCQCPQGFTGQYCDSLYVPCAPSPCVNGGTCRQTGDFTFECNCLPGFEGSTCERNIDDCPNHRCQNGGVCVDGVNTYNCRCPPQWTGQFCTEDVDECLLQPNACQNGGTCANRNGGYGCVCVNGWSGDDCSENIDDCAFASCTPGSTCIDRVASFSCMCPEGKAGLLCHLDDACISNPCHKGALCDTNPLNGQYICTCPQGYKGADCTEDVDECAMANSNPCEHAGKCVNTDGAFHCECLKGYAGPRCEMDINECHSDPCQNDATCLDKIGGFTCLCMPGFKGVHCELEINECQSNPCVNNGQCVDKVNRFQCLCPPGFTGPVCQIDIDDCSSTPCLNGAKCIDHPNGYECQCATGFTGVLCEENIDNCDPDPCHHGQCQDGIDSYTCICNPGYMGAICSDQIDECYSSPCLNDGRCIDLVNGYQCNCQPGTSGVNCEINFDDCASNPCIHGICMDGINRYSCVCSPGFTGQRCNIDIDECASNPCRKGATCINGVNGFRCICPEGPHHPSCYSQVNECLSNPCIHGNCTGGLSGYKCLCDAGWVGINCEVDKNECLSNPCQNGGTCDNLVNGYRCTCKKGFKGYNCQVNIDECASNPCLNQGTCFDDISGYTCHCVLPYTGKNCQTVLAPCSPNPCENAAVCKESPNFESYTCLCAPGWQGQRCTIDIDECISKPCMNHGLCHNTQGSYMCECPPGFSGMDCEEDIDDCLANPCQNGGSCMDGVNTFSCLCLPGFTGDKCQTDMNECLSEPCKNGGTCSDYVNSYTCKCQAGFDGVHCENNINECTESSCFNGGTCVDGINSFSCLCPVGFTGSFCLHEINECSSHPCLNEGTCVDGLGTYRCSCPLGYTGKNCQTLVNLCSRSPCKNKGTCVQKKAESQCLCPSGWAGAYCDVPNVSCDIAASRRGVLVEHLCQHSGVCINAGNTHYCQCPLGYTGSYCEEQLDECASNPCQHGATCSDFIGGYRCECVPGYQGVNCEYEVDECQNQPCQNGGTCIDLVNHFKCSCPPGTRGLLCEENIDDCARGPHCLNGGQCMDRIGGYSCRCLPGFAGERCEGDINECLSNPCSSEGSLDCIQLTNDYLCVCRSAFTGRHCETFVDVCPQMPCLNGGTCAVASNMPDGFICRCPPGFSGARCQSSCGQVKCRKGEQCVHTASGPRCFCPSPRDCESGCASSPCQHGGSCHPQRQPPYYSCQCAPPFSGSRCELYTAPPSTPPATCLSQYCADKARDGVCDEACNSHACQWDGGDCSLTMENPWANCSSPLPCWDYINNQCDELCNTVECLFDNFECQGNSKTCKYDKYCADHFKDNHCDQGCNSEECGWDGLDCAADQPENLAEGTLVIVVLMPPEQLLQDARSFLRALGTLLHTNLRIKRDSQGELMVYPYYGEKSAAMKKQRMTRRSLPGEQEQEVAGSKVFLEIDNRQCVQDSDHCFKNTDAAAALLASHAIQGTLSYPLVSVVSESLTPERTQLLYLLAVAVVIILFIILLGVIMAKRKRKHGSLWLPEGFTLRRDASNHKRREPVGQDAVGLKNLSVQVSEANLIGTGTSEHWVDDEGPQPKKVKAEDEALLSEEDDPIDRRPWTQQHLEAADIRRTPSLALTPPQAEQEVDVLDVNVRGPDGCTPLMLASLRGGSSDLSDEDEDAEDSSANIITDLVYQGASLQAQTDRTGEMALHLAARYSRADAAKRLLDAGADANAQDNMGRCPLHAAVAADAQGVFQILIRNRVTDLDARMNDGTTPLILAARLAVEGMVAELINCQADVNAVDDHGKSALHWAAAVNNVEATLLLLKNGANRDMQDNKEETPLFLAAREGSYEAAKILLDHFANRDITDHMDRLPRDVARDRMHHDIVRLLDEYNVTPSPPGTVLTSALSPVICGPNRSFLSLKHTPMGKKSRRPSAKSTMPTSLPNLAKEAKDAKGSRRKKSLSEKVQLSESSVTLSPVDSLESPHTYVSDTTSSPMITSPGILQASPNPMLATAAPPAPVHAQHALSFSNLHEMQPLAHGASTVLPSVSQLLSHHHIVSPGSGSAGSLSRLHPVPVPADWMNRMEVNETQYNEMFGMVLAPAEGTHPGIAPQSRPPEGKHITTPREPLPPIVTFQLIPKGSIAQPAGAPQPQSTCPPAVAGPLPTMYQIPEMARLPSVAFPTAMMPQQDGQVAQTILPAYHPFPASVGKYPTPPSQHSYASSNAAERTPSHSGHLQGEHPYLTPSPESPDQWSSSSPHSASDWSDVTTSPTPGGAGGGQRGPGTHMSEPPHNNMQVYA
Sequence of Pro-neuregulin-1, membrane-bound isoform (Homo sapiens) (Q02297 whole entry, looked up, the tested form may be a part, canonical isoform): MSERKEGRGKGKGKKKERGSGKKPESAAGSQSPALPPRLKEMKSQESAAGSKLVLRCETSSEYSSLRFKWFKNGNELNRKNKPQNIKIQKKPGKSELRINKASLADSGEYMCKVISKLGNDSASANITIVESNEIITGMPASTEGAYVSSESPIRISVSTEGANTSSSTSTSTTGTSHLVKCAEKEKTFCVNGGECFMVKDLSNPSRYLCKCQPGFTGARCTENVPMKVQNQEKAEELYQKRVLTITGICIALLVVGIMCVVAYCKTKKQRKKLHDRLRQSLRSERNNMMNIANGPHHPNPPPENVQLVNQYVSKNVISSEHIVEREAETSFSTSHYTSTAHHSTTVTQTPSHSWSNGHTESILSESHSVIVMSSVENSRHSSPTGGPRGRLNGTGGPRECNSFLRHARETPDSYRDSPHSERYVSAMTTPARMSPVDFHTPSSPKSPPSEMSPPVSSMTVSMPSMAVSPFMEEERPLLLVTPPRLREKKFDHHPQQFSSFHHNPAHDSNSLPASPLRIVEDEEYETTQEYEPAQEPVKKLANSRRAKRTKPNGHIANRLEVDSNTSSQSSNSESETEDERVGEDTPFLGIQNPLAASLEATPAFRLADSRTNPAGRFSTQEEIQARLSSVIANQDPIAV

Take `O=C(CS)NCCCCCCNC(=O)[C@@H]1C[C@@H]2C(=O)NCC(=O)N2[C@@H]1c1ccc(O)cc1`: the composite z-score in test [1] is 0.169; in test [2] it was -0.0906; in test [3], -0.157; in test [4], -0.505; in test [5] it was -0.918; in [6] it was -0.75. For the same compound, the composite z-score in test [7] was 0.729; in [9], -0.183; in [10], -0.0324. Further, the z-score in test [8] was -1.15 (inactive).
In the case of `Cc1ccc([C@H]2C(C(=O)O)=C[C@@H](C(C)(C)C)N2S(=O)(=O)c2ccc(C)cc2)cc1`, the composite z-score is 0.137 in test [1]; -0.0985 in test [2]; 0.17 in [3]; 0.965 in [4]; 1.55 in test [5]; 1.54 in [6]. Further, the values for the composite z-score in [7], in test [9] and in test [10] were 1.17, 0.734 and 0.235, respectively. Further, the z-score in test [8] is -2.04 (inactive).
Take `CC1(C)C(=O)C(c2ccccc2)=C2CN3C(=O)N(CCc4ccccc4)C(=O)C3(Cc3ccc(C(F)(F)F)cc3)C=C21` (stereo not given): the composite z-score was 0.138 in test [1]; -0.2 in [2]; 0.0814 in test [3]; 0.432 in test [4]; 1.66 in [5]; 0.613 in [6]. Besides, the results for the composite z-score in [7], in test [9] and in test [10] were 0.831, 1.67 and -0.0024, respectively. The z-score in test [8] is -0.495 (inactive).
Take `C=CC1c2cc(O)c(OC)cc2CCN1Cc1ccc([N+](=O)[O-])o1` (stereo not given): the composite z-score in test [1] is 0.29; in [2], 0.381; in test [3], -0.0156; in [4], 0.673; in [5], 1.12; in test [6], 1.64. Also, the figures for the composite z-score in test [7], in test [9] and in [10] were 1.09, 0.457 and 0.245, respectively. Also, in test [8], the z-score is -0.0303 (inactive).
Consider `CCCCCCCCCCC(O)C1C=CC2C(=O)N(c3ccccc3)C(=O)C2N1Nc1ccccc1F` (stereo not given), for which the composite z-score was 0.51 in test [1]; -0.165 in test [2]; -0.0647 in [3]; 0.183 in [4]; -0.503 in test [5]; 1.22 in test [6]. Moreover, the composite z-score was 0.586 in [7], -0.08 in test [9] and -0.185 in test [10]. The z-score in test [8] is 0.15 (inactive).
Regarding `CN1C(=O)C2C(C1=O)C1C=C(CCCO)C2C(C2CC2)N1Cc1cc2c(cc1Br)OCO2` (stereo not given), the composite z-score in [1] was 0.454; in [2], 0.919; in test [3], -0.141; in [4], 0.271; in test [5] it was 0.713; in test [6], 1.24. The composite z-score in test [7] was 1.29; in test [9], 0.252; in [10], -0.201. Besides, in test [8], the z-score is -0.999 (inactive).
In the case of `COC(=O)[C@@]1(Cc2ccc(OC)cc2)[C@H]2c3cc(C(=O)N4CCCC4)n(Cc4ccc(S(C)(=O)=O)cc4)c3C[C@H]2CN1C(=O)c1ccccc1`, the composite z-score was 0.438 in test [1]; -0.208 in [2]; 0.296 in test [3]; 0.587 in test [4]; 1.59 in [5]; 2.07 in test [6]. For the same compound, the composite z-score is 1.31 in test [7], 1.25 in [9] and 0.0053 in test [10]. Further, the z-score in [8] was 0.862 (inactive).
As to `O=C1C2C=CC(C(O)c3ccco3)N(Nc3ccccc3)C2C(=O)N1c1ccccc1` (stereo not given), the composite z-score in test [1] is 0.76; in [2], -0.79; in [3], -0.0767; in [4], -0.216; in test [5] it was -0.331; in [6], 0.944. In addition, the composite z-score was 1.08 in test [7], 0.225 in test [9] and -0.134 in test [10]. Besides, the z-score in test [8] was 0.64 (inactive).
Turning to `CCCCCCCCCCC(O)C1C=CC2C(=O)N(C)C(=O)C2N1Nc1cc(OC)c(OC)c(OC)c1` (stereo not given), the composite z-score in test [1] is 0.736; in test [2], -0.157; in [3], -0.194; in [4] it was -0.873; in [5], -0.717; in test [6] it was 0.55. The values for the composite z-score in [7], in test [9] and in test [10] were -0.199, 0.0296 and -0.21, respectively. The z-score in [8] is 0.507 (inactive).
Consider `COCC(=C=CC[C@@H](O)c1ccc(OCCO)cc1)CCO`, for which the composite z-score was -0.394 in [1]; 1.19 in [2]; -0.0861 in [3]; 0.115 in [4]; -0.0206 in test [5]; 1.45 in test [6]. For the same compound, the composite z-score in test [7] is 0.745; in test [9], 0.17; in test [10], -0.249. For the same compound, the z-score in test [8] was 1.67 (inactive).
`C=CCC(OC(C)=O)[C@@H]1[C@@H](N(Cc2ccc(-c3cccc(C(F)(F)F)c3)o2)C(=O)c2cccc3ccccc23)c2cc(OCCCO)ccc2N1C(=O)Cc1ccc(OC)cc1` (stereo not given in full): the composite z-score in [1] was -0.238; in test [2], -0.125; in test [3], -0.143; in test [4] it was -0.0597; in test [5], -0.386; in test [6], 0.0701. Also, the composite z-score in test [7] was -0.398; in test [9], 0.378; in test [10], -0.179. Also, the z-score in [8] is 0.317 (inactive).
Take `CN(C)CCCCCCNC(=O)[C@@H]1C[C@@H]2C(=O)N[C@@H](CCCCN)C(=O)N2[C@@H]1c1ccc(O)cc1`: the composite z-score amounted to 3.77 in test [1]; 1.82 in [2]; 0.939 in [3]; 1.2 in [4]; 1.65 in [5]; 2.91 in test [6]. The composite z-score stood at 1.53 in test [7], 3.81 in test [9] and 3.69 in test [10]. In test [8], the z-score is 0.918 (inactive).
As to `COc1cc(NN2C(C(O)c3ccccc3)C=CC3C(=O)N(C)C(=O)C32)cc(OC)c1OC` (stereo not given), the composite z-score in test [1] is 0.0217; in test [2] it was 0.48; in test [3] it was 0.0074; in test [4], 0.371; in test [5], 1.34; in test [6] it was 1.88. Moreover, the composite z-score is 1.36 in test [7], 0.4 in test [9] and -0.0672 in test [10]. Further, the z-score in [8] is 0.359 (inactive).
